We go through 20 compounds from PubChem BioAssay (NCI).

This is part of a sample that, as a whole, favours compounds with a hit. Of some 79,000 tested, about 15% had one in any assay. Unmarked numbers belong to inactive results. Activity calls are given as the source filed them. Rule as the data show it: active = growth inhibition above about 70%; inactive = the rest.

Assay [1] is described as follows: NCI Yeast Anticancer Drug Screen. Data for the rad50 strain (AID 155).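 Also: 0% = growth of vehicle-only cultures of the same strain.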 Conditions: S. cerevisiae rad50 strain growth inhibition; at 50.0 µM; active compounds read high. In outline:
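Genetically altered yeast (DNA repair pathway); compound treatment; growth inhibition vs vehicle ctrl.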

Assay [2] can be described thus: NCI Yeast Anticancer Drug Screen. Data for the mec2-1 strain (AID 157). Conditions: S. cerevisiae mec2-1 strain, at 50.0 µM, active compounds read high. An outline of the steps: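 Each compound was tested on mec2-1 yeast, a strain altered in DNA damage repair or cell cycle control. Growth inhibition is reported relative to vehicle.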
The nature of assay [3]: NCI Yeast Anticancer Drug Screen. Data for the sgs1 mgt1 strain (AID 161).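 Also: 0% = growth of cultures given vehicle only.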 Conditions: S. cerevisiae sgs1 mgt1 strain, at 50.0 µM, active compounds read high. An outline of the steps: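 Read-out: growth inhibition vs vehicle controls. Cells: mutant yeast strain deficient in DNA damage repair.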
Assay [4] can be described thus: NCI Yeast Anticancer Drug Screen. Data for the cln2 rad14 strain (AID 165).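 Also: 0% = growth equal to vehicle treated cultures.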 Conditions: S. cerevisiae cln2 rad14 strain, at 50.0 µM, active compounds read high. In outline:
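Test compounds were added to cln2 rad14 yeast cultures; inhibition of growth was then determined by comparison with vehicle treatment.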

A short description of assay [5]: NCI Yeast Anticancer Drug Screen. Data for the bub3 strain (AID 167). Conditions: S. cerevisiae bub3 mutant strain, at 50.0 µM, active compounds read high. In outline: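 Yeast carrying a defined mutation is treated with each compound, and growth is compared with that of vehicle-exposed cells to give inhibition.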
A short description of assay [6]: NCI Yeast Anticancer Drug Screen. Data for the mlh1 rad18 strain (AID 175). Conditions: S. cerevisiae mlh1 rad18 strain growth inhibition; at 50.0 µM; active compounds read high. An outline of the steps:
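Inhibition values reflect reduced growth of mutant yeast versus vehicle-treated controls following compound exposure; the mutations affect DNA damage repair.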

Take `Nc1nnc2nc(CC(=O)c3ccccc3)c(CC(=O)c3ccccc3)nn12`: the growth inhibition in assay [1] is -5.4%; in assay [2] it was -2.9%; in assay [3], 3%; in assay [4], 32.6%; in assay [5] it was -29%; in assay [6], 16.2%.
Regarding `CC(=O)Nc1cccc(N=NN(C)C)c1`, the growth inhibition in assay [1] was 14.2%; in assay [2], 14.1%; in assay [3], 39%; in assay [4] it was 20.5%; in assay [5] it was 34.4%; in assay [6], 29.6%.
For the compound `CCOC(=O)CNc1ccccc1[N+](=O)[O-]`, the growth inhibition in assay [1] is -2.05%; in assay [2], 5.8%; in assay [3], -5.4%; in assay [4], 12.3%; in assay [5] it was 13.1%; in assay [6] it was -3.75%.
For `CC(=O)CC(=O)Nc1cccc(NC(=O)CC(C)=O)c1`, the growth inhibition in assay [1] is -16.4%; in assay [2], 8.45%; in assay [3], -10.6%; in assay [4] it was 3.85%; in assay [5], -5.8%; in assay [6], -20.6%.
Take `COc1ccc2c(c1OC)C(=O)OC2(O)C1=NCCc2cc3c(cc21)OCO3` (stereo not given): the growth inhibition in assay [1] is 19%; in assay [2], -7.25%; in assay [3], 8.1%; in assay [4], 21.3%; in assay [5], 4.05%; in assay [6], 13.2%.
Regarding `COc1ccc(C2=C(OC(C)=O)c3cccn3-c3ccccc3S2)cc1`, the growth inhibition in assay [1] was -34.5%; in assay [2] it was -49.9%; in assay [3], -28.8%; in assay [4], -45.9%; in assay [5] it was -45.8%; in assay [6], 2.15%.
Turning to `c1cc2c3c(cccc3c1)C1C2C2c3cccc4cccc(c34)C12` (stereo not given), the growth inhibition was -11.6% in assay [1]; 18.2% in assay [2]; 7.35% in assay [3]; -2.7% in assay [4]; 3.9% in assay [5]; 0.05% in assay [6].
`N#Cc1c2nc3ccccc3nc2n2ccccc12`: the growth inhibition was 0.7% in assay [1]; 19.4% in assay [2]; -18.9% in assay [3]; 1.25% in assay [4]; 1.15% in assay [5]; 53.8% in assay [6].
For the compound `C=C1C(=O)OC2CCC(O)C12` (stereo not given), the growth inhibition was 6.95% in assay [1]; 5.15% in assay [2]; 1.2% in assay [3]; -30.6% in assay [4]; -1.2% in assay [5]; 11.7% in assay [6].
On to `OC(Cc1cccnc1)(c1ccccc1)c1ccccc1`, for which the growth inhibition in assay [1] is -0.3%; in assay [2], -40.4%; in assay [3], -16.7%; in assay [4], -21.5%; in assay [5] it was -13.9%; in assay [6], -0.4%.
Regarding `CC(=O)[C@H]1CC[C@H]2[C@@H]3CC[C@@H]4CC(=O)CC[C@]4(C)[C@H]3[C@@H]3O[C@@H]3[C@]12C`, the growth inhibition in assay [1] is -13.2%; in assay [2], 5.4%; in assay [3], -11.1%; in assay [4], -46%; in assay [5], -1.1%; in assay [6] it was 7.55%.
As for `Cc1cc(S(=O)(=O)Nc2n[nH]c(N)n2)c(SCC(=O)O)cc1Cl`, the growth inhibition is -2.5% in assay [1]; -0.3% in assay [2]; -27.6% in assay [3]; 8.55% in assay [4]; 1.85% in assay [5]; 18.9% in assay [6].
On to `COc1ccc(/C=N/NC(=O)c2ccccc2NC(=O)c2ccccc2Cl)cc1`, for which the growth inhibition in assay [1] was 17.4%; in assay [2] it was -25.1%; in assay [3], 29.1%; in assay [4], -13.7%; in assay [5], 7.25%; in assay [6], 24.7%.
With `O=C1NN=C(C(O)c2ccccc2)C1(O)c1ccccc1` (stereo not given), the growth inhibition in assay [1] was 8.3%; in assay [2], -6.25%; in assay [3], -0.65%; in assay [4], 0.2%; in assay [5], 2.5%; in assay [6], 17.8%.
Regarding `CC(C)(C)C1=CC(=C2C(=O)C(=O)c3ccccc3C2=O)C=C(C(C)(C)C)C1=O`, the growth inhibition in assay [1] was -3.2%; in assay [2], -22.2%; in assay [3], -12.7%; in assay [4], 6.85%; in assay [5], 22.4%; in assay [6], -21.5%.
For `C=CCNC(=O)C[n+]1cccc(C(=O)Nc2ccccc2)c1`, the growth inhibition in assay [1] is 1.65%; in assay [2] it was -18.2%; in assay [3], 5.4%; in assay [4] it was 23.2%; in assay [5], 5.95%; in assay [6] it was -0.95%.
Take `OC(C(=S)N1CCCC1)(c1ccccc1)c1ccccc1`: the growth inhibition is 10.8% in assay [1]; 17.3% in assay [2]; 24.2% in assay [3]; 8.45% in assay [4]; 9.6% in assay [5]; -0.6% in assay [6].
With `c1ccc(/C2=C(\c3ccccc3)CSSSSC2)cc1`, the growth inhibition in assay [1] was 68.5%; in assay [2], 48.4%; in assay [3], 45.4%; in assay [4] it was 43.2%; in assay [5], 62.9%; in assay [6], 89% (active).
Consider `CCOC(=O)C(Cc1ccccc1Cl)(Cc1ccccc1Cl)c1ccccc1`, for which the growth inhibition in assay [1] was 7.15%; in assay [2], -17.1%; in assay [3] it was -10.5%; in assay [4] it was -79.5%; in assay [5] it was -4.95%; in assay [6], 1.3%.
For `Nc1cc(=O)n(C2OC(CO)C(O)C2O)cn1` (stereo not given), the growth inhibition in assay [1] was 6.85%; in assay [2], -8.35%; in assay [3], -0.3%; in assay [4], -39.4%; in assay [5], -19.4%; in assay [6] it was 8.05%.
